# Data reported in PubChem BioAssay.
# Several values for one entry are separate records, joined by “and”; a condition that tells them apart may be missing. Equal values may be shown once. Activity calls are given as the source filed them. Cut-off read from the data, not from the text of the source, unless noted: active = inhibition above about 80%; inactive = the rest.
# Assays:
# [1] = hESC survival regulators, cell-based (AID 493140; call rule not given here;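 note: cells exposed to compounds for four days before counting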); conditions: human embryonic stem cell survival screen; stronger effect = higher value
# [2] = liver-stage malaria parasite growth inhibition, primary screen, cell-based, HepG2, luciferase luminescence, HepG2 viability (AID 624349; in the data active = parasite load remaining mostly below about 12%, no sharp cut-off; inactive = mostly above about 10%;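 note: 100% = mean of DMSO negative control wells on the same plate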); conditions: P. berghei liver stage in HepG2, luciferase luminescence, concentration not given here; parasite load remaining: stronger effect = lower value; viability: measured here: HepG2 viability without parasites
# [3] = sensitizers of A549 cells to miR-34 induction, primary screen, imaging, A549 dox-inducible miR-34, nuclei and caspase counts (AID 1347080;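 active = compounds whose cell count with miR-34 switched on is under 0.7 times the count with it off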); conditions: A549 miR-34 inducible, Hoechst nuclei count, 48 h
# [4] = survival rescue of mitochondrial mutant cells in low glucose, primary screen, MELAS cybrids, Rieske KO mouse fibroblasts, CellTiter-Glo (AID 1508586;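 active = mean z-score across replicates of 1.96 or higher in either the MELAS or the Rieske mutant cell line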;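 note: z relative to plate mean and SD of compound and empty wells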)
# [5] = LFS_MB_P medulloblastoma growth inhibition, cell-based, chromothripsis tumors, cisplatin or BGB combos (AID 1671449); conditions: LFS_MB_P medulloblastoma cells;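 note: cells exposed for 96 hours; 0% = vehicle DMSO and 100% = killing by high DMSO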
# [6] = HDN33 neuroblastoma growth inhibition, cell-based, chromothripsis tumors, cisplatin or BGB combos (AID 1671450); conditions: HDN33 neuroblastoma cells, stronger effect = higher value;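 note: cells exposed to compound for four days; 0% = vehicle DMSO and 100% = cell killing by high DMSO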
# [7] = ICB984 medulloblastoma cell growth inhibition, synergistic combos for chromothripsis tumors, cisplatin or BGB combos (AID 1671451; call rule not given here;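 note: cells exposed for 96 hours before readout; 0% = vehicle DMSO and 100% = killing by high DMSO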); conditions: ICB984 medulloblastoma cells, drug combinations, stronger effect = higher value
# [8] = LFS_MB_1R medulloblastoma cell growth inhibition, synergistic combos for chromothripsis tumors, cisplatin or BGB combos (AID 1671452); conditions: LFS_MB_1R medulloblastoma cells, stronger effect = higher value;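 note: cells exposed for 96 hours before readout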
# [9] = HTB85 osteosarcoma cell growth inhibition, synergistic combos for chromothripsis tumors, BGB or cisplatin IC20 combos (AID 1671453); conditions: HTB85 osteosarcoma cells, drug combinations, stronger effect = higher value;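 note: cells exposed for 96 hours before readout; 0% = vehicle DMSO and 100% = high DMSO killing control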
# [10] = CRL2098 osteosarcoma cell growth inhibition, synergistic combos for chromothripsis tumors, BGB or cisplatin IC20 combos (AID 1671454); conditions: CRL2098 osteosarcoma cells, drug combinations, stronger effect = higher value;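 note: cells exposed for 96 h before readout; 0% = vehicle DMSO and 100% = killing by high DMSO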
# [11] = HD-MB03 medulloblastoma cell growth inhibition, synergistic combos for chromothripsis tumors, BGB or cisplatin IC20 combos (AID 1671455; in the data active = inhibition above about 83%;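 note: 0% = vehicle DMSO and 100% = high DMSO as cytotoxic control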); conditions: HD-MB03 medulloblastoma cells, stronger effect = higher value
# [12] = UWB1.289 ovarian carcinoma cell growth inhibition, synergistic combos for chromothripsis tumors, BGB or cisplatin combos (AID 1671456); conditions: UWB1.289 ovarian carcinoma cells, stronger effect = higher value;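 note: cells exposed to compound for four days; 0% = vehicle DMSO and 100% = killing by high DMSO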
# [13] = LFS_MB_2R medulloblastoma cell growth inhibition, synergistic combos for chromothripsis tumors, cisplatin combos (AID 1671457); conditions: LFS_MB_2R medulloblastoma cells, stronger effect = higher value;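 note: cells exposed to compound for four days before readout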
# [14] = MDA-MB-436 breast carcinoma cell growth inhibition, synergistic combos for chromothripsis tumors, BGB or cisplatin combos (AID 1671458; call rule not given here;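 note: cells exposed for 96 hours; 0% = vehicle DMSO and 100% = killing by high DMSO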); conditions: MDA-MB-436 breast carcinoma growth inhibition, drug combinations, stronger effect = higher value
# [15] = UWB1.289_BRCA1 ovarian cancer growth, cell-based, BGB or cisplatin combinations (AID 1671459); conditions: UWB1.289 BRCA1 ovarian carcinoma, drug combinations, stronger effect = higher value
# [16] = human astrocyte viability loss, single and combined drugs, cytotoxicity control for chromothriptic childhood tumor combination screen, cell-based, BGB or cisplatin IC20 combos (AID 1671460); conditions: Human astrocytes, drug combinations, stronger effect = higher value;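 note: cells exposed to compounds for 96 hours before viability readout; 0% = vehicle and 100% = killing control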
# [17] = growth inhibition of BT084 medulloblastoma cells, cell-based, ICGC_MB145, cisplatin and BGB IC40 combos (AID 1671461); conditions: drug combinations, stronger effect = higher value;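 note: cells exposed to drugs for 96 hours; 0% = vehicle DMSO and 100% = high DMSO full killing control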
# [18] = growth inhibition of RCMB18 medulloblastoma cells, cell-based, cisplatin and BGB IC40 combos (AID 1671462); conditions: stronger effect = higher value;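 note: cells exposed to compound for four days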
# [19] = growth inhibition of CRL1545 osteosarcoma cells, cell-based, cisplatin and BGB IC20 combos (AID 1671464); conditions: stronger effect = higher value;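 note: cells exposed to compound for 96 hours before readout; 0% = vehicle DMSO and 100% = high DMSO killing control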
# [20] = stronger effect = lower value, cell number ratio, induced over uninduced
# [21] = measured here: relative caspase fold change +Dox/-Dox
# [22] = measured here: total cells with miR-34 induction, stronger effect = lower value
# [23] = measured here: total cells without miR-34 induction
# [24] = MELAS cybrid survival, CellTiter-Glo 48 h, stronger effect = higher value
# [25] = Rieske KO mouse fibroblast survival, CellTiter-Glo 72 h
# [26] = measured here: combination with BGB IC40, at 0.05 µM
# [27] = measured here: with BGB IC20 combination, at 0.5 µM
# [28] = measured here: with cisplatin IC20 combination, at 0.5 µM
# [29] = measured here: combination with cisplatin, at 0.5 µM
# [30] = measured here: combination with cisplatin, at 5 µM
smiles,measurement,setting,value
C=CCOc1ccccc1OCC(O)CNC(C)C (configuration not stated),survival,[1],7.17 (inactive)
same,parasite load remaining,[2],73.5% (inactive)
same,viability,[2],76.9%
same,fold change,[3]; [20],0.94 (inactive)
same,fold change,[3]; [21],0.727
same,cell count,[3]; [22],9530
same,cell count,[3]; [23],10100
same,z-score,[4]; [24],0.73 (inactive)
same,z-score,[4]; [25],0.111
CNCCC=C1c2ccccc2C=Cc2ccccc21,survival,[1],0.833 (inactive)
same,parasite load remaining,[2],45.3% (inactive) and 67.3% (inactive)
same,viability,[2],45.5% and 71.9%
same,fold change,[3]; [20],0.862 (inactive)
same,fold change,[3]; [21],1.27
same,cell count,[3]; [22],6810
same,cell count,[3]; [23],7910
same,z-score,[4]; [24],0.194 (inactive)
same,z-score,[4]; [25],0.365
O=C(O)c1cc2cccc([N+](=O)[O-])c2[nH]1,fold change,[3]; [20],0.946 (inactive)
same,fold change,[3]; [21],0.523
same,cell count,[3]; [22],8560
same,cell count,[3]; [23],9040
same,z-score,[4]; [24],-0.36 (inactive)
same,z-score,[4]; [25],0.315
same,inhibition,"[5]; at 0.5 µM, stronger effect = higher value",-23.9% (inactive)
same,inhibition,"[5]; measured here: combination with BGB IC20, at 0.005 µM",-6.46%
same,inhibition,"[5]; measured here: combination with BGB IC40, at 0.005 µM",-31.7%
same,inhibition,[5]; [26],-15.1%
same,inhibition,"[5]; measured here: combination with cisplatin, at 0.5 µM, stronger effect = higher value",-30%
same,inhibition,"[5]; measured here: combination with cisplatin, at 5 µM, stronger effect = higher value",-50.9%
same,inhibition,"[6]; BGB combo, at 5 µM",-9.55%
same,inhibition,[6]; at 0.5 µM,-19.2% (inactive)
same,inhibition,"[6]; cisplatin combo, at 5 µM",-1.64%
same,inhibition,[6]; [27],-22.3%
same,inhibition,[6]; [28],-18.1%
same,inhibition,"[6]; single agent, at 5 µM",-9.97%
same,inhibition,"[7]; BGB IC20 combo, at 0.005 µM",-35.7%
same,inhibition,"[7]; BGB IC40 combo, at 0.005 µM",-62.5%
same,inhibition,"[7]; BGB IC40 combo, at 0.05 µM",-61%
same,inhibition,[7]; at 0.5 µM,-39.2% (inactive)
same,inhibition,"[7]; cisplatin combo, at 0.05 µM",-67.4%
same,inhibition,"[7]; cisplatin combo, at 0.5 µM",-58.3%
same,inhibition,"[7]; cisplatin combo, at 5 µM",-47.8%
same,inhibition,"[7]; measured here: 5 uM single agent, at 5 µM",-25.3%
same,inhibition,[8]; at 0.5 µM,-25.3% (inactive)
same,inhibition,[8]; [26],-24.6%
same,inhibition,[8]; [29],-18.7%
same,inhibition,[8]; [30],-30.6%
same,inhibition,[9]; at 0.5 µM,-15.9% (inactive)
same,inhibition,"[9]; measured here: with BGB IC20, at 0.5 µM",-41.2%
same,inhibition,"[9]; measured here: with BGB IC20, at 5 µM",-22.3%
same,inhibition,"[9]; measured here: with cisplatin IC20, at 0.5 µM",-7.91%
same,inhibition,"[9]; measured here: with cisplatin IC20, at 5 µM",-2.59%
same,inhibition,"[9]; single agent, at 5 µM",-17.2%
same,inhibition,[10]; at 0.5 µM,-68.3% (inactive)
same,inhibition,"[10]; measured here: combination with BGB at IC20, at 0.5 µM",-23.9%
same,inhibition,"[10]; measured here: combination with cisplatin at IC20, at 0.5 µM",-78.8%
same,inhibition,[11]; at 0.5 µM,-5.12% (inactive)
same,inhibition,"[11]; measured here: combo with BGB at IC20, at 0.5 µM",-8.83%
same,inhibition,"[11]; measured here: combo with cisplatin at IC20, at 0.5 µM",1.4%
same,inhibition,[12]; at 0.5 µM,-15.9% (inactive)
same,inhibition,"[12]; measured here: inhibition with BGB combination, at 0.05 µM",-35.8%
same,inhibition,"[12]; measured here: inhibition with cisplatin combination, at 0.05 µM",40%
same,inhibition,[13]; at 0.5 µM,-32% (inactive)
same,inhibition,[13]; [29],-28.5%
same,inhibition,[13]; [30],-29.3%
same,inhibition,[14]; at 0.5 µM,-23.3% (inactive)
same,inhibition,"[14]; measured here: BGB combination, at 0.5 µM",-25%
same,inhibition,"[14]; measured here: BGB combination, at 5 µM",-42.9%
same,inhibition,"[14]; measured here: cisplatin combination, at 0.5 µM",-25.6%
same,inhibition,"[14]; measured here: cisplatin combination, at 5 µM",-40.6%
same,inhibition,"[15]; BGB combination, concentration series, at 5 µM",-18.8%
same,inhibition,[15]; at 0.5 µM,-21.8% (inactive)
same,inhibition,"[15]; cisplatin combination, concentration series, at 5 µM",-8.12%
same,inhibition,[16]; at 0.5 µM,-16% (inactive)
same,inhibition,"[16]; measured here: combo with BGB IC20, at 0.5 µM",-13.8%
same,inhibition,"[16]; measured here: combo with cisplatin IC20, at 0.5 µM",-5.7%
same,inhibition,[17]; at 0.5 µM,-15.5% (inactive)
same,inhibition,"[17]; cisplatin combination, at 0.5 µM",-11.3%
same,inhibition,"[17]; cisplatin combination, at 5 µM",-2.07%
same,inhibition,"[17]; measured here: BGB IC40 combination 0.05 uM, at 0.05 µM",-9.88%
same,inhibition,"[17]; single agent, at 5 µM",-23.7%
same,inhibition,[18]; at 0.5 µM,-11.6% (inactive)
same,inhibition,"[18]; cisplatin combo, at 5 µM",27.1%
same,inhibition,"[18]; measured here: BGB IC40 combination, at 0.05 µM",-14.6%
same,inhibition,[18]; [29],5.09%
same,inhibition,"[18]; single agent, at 5 µM",-41.3%
same,inhibition,[19]; at 0.5 µM,-22.4% (inactive)
same,inhibition,[19]; [27],-10%
same,inhibition,[19]; [28],-28.5%
same,inhibition,"[19]; single agent, at 0.05 µM",22.7%
same,inhibition,"[19]; single agent, at 5 µM",-25.9%
